The results in this text go back to article PMC7862700, “An all-to-all approach to the identification of sequence-specific readers for epigenetic DNA modifications on cytosine”.

Common to all, as to test: DAPPL (digital affinity profiling via proximity ligation, sequencing); 10 mM Tris-HCl pH 7.5, 50 mM NaCl, 1 mM DTT, 4% glycerol, room temperature, 30 min; GST-TFs on glutathione beads, 16-mer random dsDNA library, 0.1% formaldehyde crosslink after washing; high values mean tight binding
For one assay, the target named is T1, FLI1 (Homo sapiens, UniProt Q01543 1-452).
T1 sequence: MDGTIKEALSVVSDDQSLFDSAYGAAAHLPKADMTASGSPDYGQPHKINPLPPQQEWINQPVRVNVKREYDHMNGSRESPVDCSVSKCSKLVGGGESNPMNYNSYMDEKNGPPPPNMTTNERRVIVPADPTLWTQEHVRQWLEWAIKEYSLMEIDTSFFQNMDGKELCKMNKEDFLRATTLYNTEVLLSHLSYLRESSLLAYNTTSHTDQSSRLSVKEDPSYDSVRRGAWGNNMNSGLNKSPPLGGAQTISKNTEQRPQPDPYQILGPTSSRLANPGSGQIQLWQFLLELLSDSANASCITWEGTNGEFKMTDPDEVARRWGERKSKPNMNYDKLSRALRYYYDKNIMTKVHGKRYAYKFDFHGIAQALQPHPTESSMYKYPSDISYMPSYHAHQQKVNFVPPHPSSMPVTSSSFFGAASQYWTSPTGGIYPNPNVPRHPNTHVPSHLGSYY
To be noted: protein: recombinant; tags: N-terminal GST; dsDNA, one strand shown. The gist of the method: (§1)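 Pools were built from human transcription factors expressed in yeast as GST fusions, captured on glutathione beads and DNA-barcoded, along with a tag-only sample. Incubation with 200 nmole of a 16-mer random double-stranded DNA library lasted 30 min at room temperature in Tris/NaCl/DTT/glycerol buffer, and was followed by washing, 0.1% formaldehyde crosslinking, proximity ligation, PCR amplification and Illumina NextSeq500 sequencing. Binding signal is the quotient of each hexamer's read frequency for a factor and its frequency for the tag-only sample.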

For another assay, the target named is T2, ELK1 (Homo sapiens, UniProt P19419 1-428).
T2 sequence: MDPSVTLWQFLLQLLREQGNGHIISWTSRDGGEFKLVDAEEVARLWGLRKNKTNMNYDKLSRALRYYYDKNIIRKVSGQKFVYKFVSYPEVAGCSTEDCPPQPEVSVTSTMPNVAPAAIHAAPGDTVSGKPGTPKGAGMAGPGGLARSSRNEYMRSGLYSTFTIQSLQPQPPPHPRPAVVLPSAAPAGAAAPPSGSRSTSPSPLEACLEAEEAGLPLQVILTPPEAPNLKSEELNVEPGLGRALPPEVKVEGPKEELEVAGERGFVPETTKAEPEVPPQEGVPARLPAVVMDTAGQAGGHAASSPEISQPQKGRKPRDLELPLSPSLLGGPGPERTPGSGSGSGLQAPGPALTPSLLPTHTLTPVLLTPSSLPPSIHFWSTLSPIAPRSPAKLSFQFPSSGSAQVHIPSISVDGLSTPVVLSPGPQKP
To be noted: protein: recombinant; tags: N-terminal GST; dsDNA, one strand shown. The method, boiled down:
as §1

Another assay deals with T3, GABPA (Homo sapiens, UniProt Q06546 1-454).
T3 sequence: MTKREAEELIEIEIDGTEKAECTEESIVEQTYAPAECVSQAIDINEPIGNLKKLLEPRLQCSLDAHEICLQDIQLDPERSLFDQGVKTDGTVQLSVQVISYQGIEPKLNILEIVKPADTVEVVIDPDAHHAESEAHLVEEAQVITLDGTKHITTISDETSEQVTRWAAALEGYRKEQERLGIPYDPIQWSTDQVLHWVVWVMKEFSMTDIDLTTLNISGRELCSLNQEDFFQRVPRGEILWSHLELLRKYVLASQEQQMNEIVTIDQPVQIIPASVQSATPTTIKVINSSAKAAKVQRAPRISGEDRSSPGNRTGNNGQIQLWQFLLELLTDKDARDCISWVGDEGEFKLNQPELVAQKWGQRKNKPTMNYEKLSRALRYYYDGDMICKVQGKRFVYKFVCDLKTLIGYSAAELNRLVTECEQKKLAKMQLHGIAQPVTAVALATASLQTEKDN
Conditions: protein: recombinant; tags: N-terminal GST; dsDNA, one strand shown. The gist of the method:
as §1

A further assay addresses T4, ERG (Homo sapiens, UniProt P11308 1-479).
T4 sequence: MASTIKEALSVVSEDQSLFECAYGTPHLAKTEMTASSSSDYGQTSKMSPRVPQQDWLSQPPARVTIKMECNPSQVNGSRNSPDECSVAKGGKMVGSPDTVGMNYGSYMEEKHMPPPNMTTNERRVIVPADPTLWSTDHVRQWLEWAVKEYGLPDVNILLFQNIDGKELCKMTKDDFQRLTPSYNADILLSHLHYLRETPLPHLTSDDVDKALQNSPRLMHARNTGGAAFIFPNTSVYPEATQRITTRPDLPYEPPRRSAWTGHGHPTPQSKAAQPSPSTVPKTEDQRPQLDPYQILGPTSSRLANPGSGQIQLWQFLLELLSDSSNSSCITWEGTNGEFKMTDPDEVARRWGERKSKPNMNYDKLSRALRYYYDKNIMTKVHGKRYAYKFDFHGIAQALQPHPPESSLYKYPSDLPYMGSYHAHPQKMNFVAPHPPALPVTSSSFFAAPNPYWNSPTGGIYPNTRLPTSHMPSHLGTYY
To be noted: protein: recombinant; tags: N-terminal GST; dsDNA, one strand shown. The method, boiled down: as §1

Another assay has as its target ELF1 (Homo sapiens, UniProt P32519 1-619). Conditions: protein: recombinant; tags: N-terminal GST; dsDNA, one strand shown. The gist of the method: as §1
A further assay deals with T5, EHF (Homo sapiens, UniProt Q9NZC4 1-300).
T5 sequence: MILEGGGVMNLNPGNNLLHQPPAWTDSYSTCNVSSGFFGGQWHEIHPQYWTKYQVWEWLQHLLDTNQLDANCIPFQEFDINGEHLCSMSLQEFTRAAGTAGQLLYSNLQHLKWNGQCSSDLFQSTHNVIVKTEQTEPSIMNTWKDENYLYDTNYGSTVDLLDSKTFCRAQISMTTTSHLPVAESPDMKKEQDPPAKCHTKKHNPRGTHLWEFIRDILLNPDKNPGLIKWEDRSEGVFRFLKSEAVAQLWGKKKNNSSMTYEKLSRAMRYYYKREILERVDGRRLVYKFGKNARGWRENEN
Conditions: protein: recombinant; tags: N-terminal GST; dsDNA, one strand shown. The gist of the method:
as §1

The target of another assay is SPI1 (Homo sapiens, UniProt P17947 1-270). Conditions: protein: recombinant; tags: N-terminal GST; dsDNA, one strand shown. The method, boiled down: as §1
In another assay the target is SPIB (Homo sapiens, UniProt Q01892 1-262). Conditions: protein: recombinant; tags: N-terminal GST; dsDNA, one strand shown. The gist of the method: as §1
Sequence of SPIB (Q01892 whole entry): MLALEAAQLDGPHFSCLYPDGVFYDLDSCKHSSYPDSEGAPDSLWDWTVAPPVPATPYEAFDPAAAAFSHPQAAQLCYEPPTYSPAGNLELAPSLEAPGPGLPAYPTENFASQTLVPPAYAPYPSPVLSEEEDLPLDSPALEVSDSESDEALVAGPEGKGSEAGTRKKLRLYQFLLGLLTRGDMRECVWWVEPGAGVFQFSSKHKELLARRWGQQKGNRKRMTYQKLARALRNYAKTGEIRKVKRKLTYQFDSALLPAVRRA
The target of another assay is T6, ELK3 (Homo sapiens, UniProt P41970 1-407).
T6 sequence: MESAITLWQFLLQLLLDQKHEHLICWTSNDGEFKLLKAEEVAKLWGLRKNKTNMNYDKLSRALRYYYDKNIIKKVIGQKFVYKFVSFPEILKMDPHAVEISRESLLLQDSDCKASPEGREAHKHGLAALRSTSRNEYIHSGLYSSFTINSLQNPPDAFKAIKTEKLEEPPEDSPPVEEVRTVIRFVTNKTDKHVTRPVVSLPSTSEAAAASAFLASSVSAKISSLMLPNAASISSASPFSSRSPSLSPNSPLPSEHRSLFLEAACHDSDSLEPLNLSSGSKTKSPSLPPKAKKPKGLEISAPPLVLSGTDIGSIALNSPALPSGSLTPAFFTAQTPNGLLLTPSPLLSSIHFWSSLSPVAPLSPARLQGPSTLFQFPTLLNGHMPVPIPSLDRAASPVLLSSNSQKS
Conditions: protein: recombinant; tags: N-terminal GST; dsDNA, one strand shown. The method, boiled down: as §1

A further assay has as its target T7, FEV (Homo sapiens, UniProt Q99581 1-238).
T7 sequence: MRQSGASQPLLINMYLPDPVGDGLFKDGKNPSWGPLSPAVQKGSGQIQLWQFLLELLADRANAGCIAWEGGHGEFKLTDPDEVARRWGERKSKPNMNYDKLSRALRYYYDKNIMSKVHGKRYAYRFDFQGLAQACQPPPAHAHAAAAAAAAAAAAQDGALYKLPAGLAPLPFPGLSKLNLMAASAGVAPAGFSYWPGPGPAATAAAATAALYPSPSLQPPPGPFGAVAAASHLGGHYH
Conditions: protein: recombinant; tags: N-terminal GST; dsDNA, one strand shown. The gist of the method:
as §1

The target in a further assay is ETV5 (Homo sapiens, UniProt P41161 1-510). Conditions: protein: recombinant; tags: N-terminal GST; dsDNA, one strand shown. The gist of the method: as §1
Sequence of ETV5 (P41161 whole entry): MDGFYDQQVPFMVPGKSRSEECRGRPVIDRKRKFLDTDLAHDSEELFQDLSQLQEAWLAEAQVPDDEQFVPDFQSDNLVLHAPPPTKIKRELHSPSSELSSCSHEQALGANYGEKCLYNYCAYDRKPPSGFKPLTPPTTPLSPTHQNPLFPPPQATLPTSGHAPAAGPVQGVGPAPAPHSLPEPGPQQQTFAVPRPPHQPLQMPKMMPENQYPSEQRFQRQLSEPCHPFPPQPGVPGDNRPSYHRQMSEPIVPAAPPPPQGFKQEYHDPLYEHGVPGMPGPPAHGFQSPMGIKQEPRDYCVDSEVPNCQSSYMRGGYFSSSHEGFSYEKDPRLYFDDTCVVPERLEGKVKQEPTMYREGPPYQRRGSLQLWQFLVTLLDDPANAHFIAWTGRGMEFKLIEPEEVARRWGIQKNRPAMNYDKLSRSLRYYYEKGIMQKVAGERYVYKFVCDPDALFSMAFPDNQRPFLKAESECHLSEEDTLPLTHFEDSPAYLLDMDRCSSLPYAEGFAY
For another assay, the target named is HSF1 (Homo sapiens, UniProt Q00613 1-529). To be noted: protein: recombinant; tags: N-terminal GST; chain copies: 3; dsDNA, one strand shown. The method, boiled down: as §1
Sequence of HSF1 (Q00613 whole entry): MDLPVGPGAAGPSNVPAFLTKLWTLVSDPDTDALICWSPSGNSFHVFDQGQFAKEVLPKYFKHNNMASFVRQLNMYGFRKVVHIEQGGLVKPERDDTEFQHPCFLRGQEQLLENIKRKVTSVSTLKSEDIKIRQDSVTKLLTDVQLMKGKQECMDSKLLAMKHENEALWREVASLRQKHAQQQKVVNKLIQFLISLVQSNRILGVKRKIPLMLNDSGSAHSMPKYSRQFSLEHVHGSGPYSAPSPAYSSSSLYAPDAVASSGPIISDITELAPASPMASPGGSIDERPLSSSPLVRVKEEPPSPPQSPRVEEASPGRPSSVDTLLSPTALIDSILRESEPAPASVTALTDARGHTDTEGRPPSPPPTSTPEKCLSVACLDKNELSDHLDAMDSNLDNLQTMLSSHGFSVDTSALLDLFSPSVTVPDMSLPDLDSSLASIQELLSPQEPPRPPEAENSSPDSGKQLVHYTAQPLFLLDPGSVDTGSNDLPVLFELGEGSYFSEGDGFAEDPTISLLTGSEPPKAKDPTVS
For the next assay, the target named is T8, SPIC (Homo sapiens, UniProt Q8N5J4 1-248).
T8 sequence: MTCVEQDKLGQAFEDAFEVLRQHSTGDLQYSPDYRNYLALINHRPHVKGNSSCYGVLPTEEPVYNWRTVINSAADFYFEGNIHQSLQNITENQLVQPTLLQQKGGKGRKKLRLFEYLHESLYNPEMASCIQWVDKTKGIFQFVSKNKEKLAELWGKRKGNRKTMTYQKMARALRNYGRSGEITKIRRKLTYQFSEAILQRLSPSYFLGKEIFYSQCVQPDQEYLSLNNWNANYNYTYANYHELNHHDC
Conditions: protein: recombinant; tags: N-terminal GST; dsDNA, one strand shown. The gist of the method:
as §1

The target of the next assay is ELF4 (Homo sapiens, UniProt Q99607 1-663). To be noted: protein: recombinant; tags: N-terminal GST; dsDNA, one strand shown. The method, boiled down:
as §1

A further assay addresses T9, ELK4 (Homo sapiens, UniProt P28324-2 1-405).
T9 sequence: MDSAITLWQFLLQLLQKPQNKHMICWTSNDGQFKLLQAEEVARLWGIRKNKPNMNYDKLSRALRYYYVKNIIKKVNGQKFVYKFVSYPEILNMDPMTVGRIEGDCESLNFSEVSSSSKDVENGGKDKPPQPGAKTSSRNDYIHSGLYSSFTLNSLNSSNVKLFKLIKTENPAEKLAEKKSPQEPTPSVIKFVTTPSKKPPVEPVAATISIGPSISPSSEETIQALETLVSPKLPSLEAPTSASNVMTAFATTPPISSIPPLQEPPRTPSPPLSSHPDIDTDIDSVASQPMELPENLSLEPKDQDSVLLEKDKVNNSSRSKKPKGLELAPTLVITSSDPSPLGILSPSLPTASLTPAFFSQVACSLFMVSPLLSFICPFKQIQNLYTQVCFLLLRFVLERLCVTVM
Conditions: protein: recombinant; tags: N-terminal GST; dsDNA, one strand shown. The gist of the method: as §1

The next assay addresses T10, ETV2 (Homo sapiens, UniProt O00321 1-342).
T10 sequence: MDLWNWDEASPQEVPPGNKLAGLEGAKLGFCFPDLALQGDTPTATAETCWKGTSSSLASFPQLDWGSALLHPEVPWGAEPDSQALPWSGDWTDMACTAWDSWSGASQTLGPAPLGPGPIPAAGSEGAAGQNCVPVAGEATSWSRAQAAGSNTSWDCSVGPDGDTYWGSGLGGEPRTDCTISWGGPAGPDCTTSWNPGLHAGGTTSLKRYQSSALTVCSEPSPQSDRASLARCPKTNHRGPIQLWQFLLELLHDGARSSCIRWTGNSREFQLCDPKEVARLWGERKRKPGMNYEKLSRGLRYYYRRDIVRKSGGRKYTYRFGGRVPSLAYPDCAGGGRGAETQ
Conditions: protein: recombinant; tags: N-terminal GST; dsDNA, one strand shown. The gist of the method:
as §1

A further assay concerns the target T11, ELF3 (Homo sapiens, UniProt P78545 1-371).
T11 sequence: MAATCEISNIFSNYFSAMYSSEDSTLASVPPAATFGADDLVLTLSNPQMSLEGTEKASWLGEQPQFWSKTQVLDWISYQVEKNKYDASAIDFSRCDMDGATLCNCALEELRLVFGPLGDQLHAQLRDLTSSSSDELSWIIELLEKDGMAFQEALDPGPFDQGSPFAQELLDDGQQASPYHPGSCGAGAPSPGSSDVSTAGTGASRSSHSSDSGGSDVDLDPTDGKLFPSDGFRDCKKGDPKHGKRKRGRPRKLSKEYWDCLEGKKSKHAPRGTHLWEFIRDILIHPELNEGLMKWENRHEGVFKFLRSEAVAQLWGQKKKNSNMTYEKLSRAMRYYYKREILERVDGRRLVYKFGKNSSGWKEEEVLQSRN
To be noted: protein: recombinant; tags: N-terminal GST; dsDNA, one strand shown. The method, boiled down:
as §1

Another assay deals with ETV1 (Homo sapiens, UniProt P50549 1-477). To be noted: protein: recombinant; tags: N-terminal GST; dsDNA, one strand shown. The gist of the method:
as §1

Sequence of ETV1 (P50549 whole entry): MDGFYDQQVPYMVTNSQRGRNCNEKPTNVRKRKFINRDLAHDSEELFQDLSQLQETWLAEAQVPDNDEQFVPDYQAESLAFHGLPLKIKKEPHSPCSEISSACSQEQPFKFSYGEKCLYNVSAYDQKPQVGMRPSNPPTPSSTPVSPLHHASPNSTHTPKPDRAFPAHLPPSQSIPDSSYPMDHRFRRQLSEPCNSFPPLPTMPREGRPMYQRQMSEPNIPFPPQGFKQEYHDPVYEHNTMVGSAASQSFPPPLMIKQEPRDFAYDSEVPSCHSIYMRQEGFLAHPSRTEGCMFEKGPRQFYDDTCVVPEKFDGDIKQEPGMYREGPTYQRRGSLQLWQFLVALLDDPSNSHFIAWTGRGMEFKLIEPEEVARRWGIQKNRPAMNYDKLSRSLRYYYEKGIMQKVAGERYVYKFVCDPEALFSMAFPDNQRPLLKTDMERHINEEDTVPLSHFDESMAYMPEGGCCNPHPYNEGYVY
Sequence of ELF4 (Q99607 whole entry): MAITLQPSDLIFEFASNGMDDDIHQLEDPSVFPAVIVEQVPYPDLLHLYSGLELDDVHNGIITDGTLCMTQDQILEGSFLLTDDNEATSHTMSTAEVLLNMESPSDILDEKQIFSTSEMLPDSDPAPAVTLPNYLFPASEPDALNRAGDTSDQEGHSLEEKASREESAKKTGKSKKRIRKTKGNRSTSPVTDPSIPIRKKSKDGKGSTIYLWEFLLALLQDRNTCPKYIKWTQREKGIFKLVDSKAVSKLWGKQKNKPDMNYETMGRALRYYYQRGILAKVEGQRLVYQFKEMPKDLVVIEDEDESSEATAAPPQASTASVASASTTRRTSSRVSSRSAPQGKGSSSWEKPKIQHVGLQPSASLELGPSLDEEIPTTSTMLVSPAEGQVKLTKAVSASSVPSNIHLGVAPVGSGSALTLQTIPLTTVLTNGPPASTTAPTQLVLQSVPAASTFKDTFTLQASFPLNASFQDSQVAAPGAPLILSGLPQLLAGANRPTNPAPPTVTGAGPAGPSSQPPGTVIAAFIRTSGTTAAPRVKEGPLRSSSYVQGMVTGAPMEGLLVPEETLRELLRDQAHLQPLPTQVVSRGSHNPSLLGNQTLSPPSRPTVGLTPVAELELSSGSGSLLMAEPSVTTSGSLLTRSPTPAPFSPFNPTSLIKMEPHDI
Sequence of ELF1 (P32519 whole entry): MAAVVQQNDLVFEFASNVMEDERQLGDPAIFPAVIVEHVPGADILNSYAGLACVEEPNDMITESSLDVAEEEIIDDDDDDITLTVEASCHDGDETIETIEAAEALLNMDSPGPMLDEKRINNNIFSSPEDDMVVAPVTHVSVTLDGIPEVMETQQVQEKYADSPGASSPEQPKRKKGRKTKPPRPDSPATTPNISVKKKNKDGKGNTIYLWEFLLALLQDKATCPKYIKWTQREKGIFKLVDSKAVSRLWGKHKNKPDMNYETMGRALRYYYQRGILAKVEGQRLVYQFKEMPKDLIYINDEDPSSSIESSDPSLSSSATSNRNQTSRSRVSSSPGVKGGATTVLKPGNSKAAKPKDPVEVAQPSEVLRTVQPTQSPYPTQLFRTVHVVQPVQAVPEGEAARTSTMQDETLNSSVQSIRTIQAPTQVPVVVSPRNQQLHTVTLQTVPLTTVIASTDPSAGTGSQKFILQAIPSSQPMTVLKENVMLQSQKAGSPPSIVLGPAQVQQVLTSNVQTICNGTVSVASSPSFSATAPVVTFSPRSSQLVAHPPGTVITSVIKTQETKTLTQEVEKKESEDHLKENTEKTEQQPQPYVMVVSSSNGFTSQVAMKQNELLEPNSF

CCGACG: the binding signal is 1.27 fold enrichment (6-mer frequency, TF over GST control) with FLI1; 1.15 fold enrichment (6-mer frequency, TF over GST control) with ELK1; 1.27 fold enrichment (6-mer frequency, TF over GST control) in the assay with GABPA; 1.2 fold enrichment (6-mer frequency, TF over GST control) in the assay with ERG; 1.28 fold enrichment (6-mer frequency, TF over GST control) with ELF1; 1.17 fold enrichment (6-mer frequency, TF over GST control) with EHF. Moreover, the binding signal was 1.22 fold enrichment (6-mer frequency, TF over GST control) with SPI1; 1.32 fold enrichment (6-mer frequency, TF over GST control) in the assay with SPIB; 1.2 fold enrichment (6-mer frequency, TF over GST control) with ELK3; 1.22 fold enrichment (6-mer frequency, TF over GST control) in the assay with FEV; 1.16 fold enrichment (6-mer frequency, TF over GST control) with ETV5; 1.02 fold enrichment (6-mer frequency, TF over GST control) with HSF1. The binding signal in the assay with SPIC is 1.57 fold enrichment (6-mer frequency, TF over GST control); in the assay with ELF4, 1.29 fold enrichment (6-mer frequency, TF over GST control); in the assay with ELK4, 1.22 fold enrichment (6-mer frequency, TF over GST control); in the assay with ETV2, 1.31 fold enrichment (6-mer frequency, TF over GST control); in the assay with ELF3 it was 1.14 fold enrichment (6-mer frequency, TF over GST control); in the assay with ETV1, 1.2 fold enrichment (6-mer frequency, TF over GST control).
